PubChem BioAssay (NCI)
“And” between values parts separate entries of the source, which are not always exact repeats. Equal entries are not always repeated. About 83,000 compounds went through this panel and 20% of them were active in at least one assay; those are over-represented in the sample as a whole.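 Cells were grown in 96-well plates and exposed to the test compound at a single concentration for 48 hours; results are reported as percent growth, with values below 10 considered active.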 The source made the active and inactive calls.

Columns and labels:
Assay in all cases: NCI-60 one-dose screen, 48 h (100 = growth as untreated, 0 = no growth, -100 = all killed)
HCT-15 colon = system: HCT-15 colon
SNB-19 CNS = system: SNB-19 CNS
U251 CNS = details: 10 µM unless noted
PC-3 prostate = system: PC-3 prostate
SK-MEL-5 melanoma = system: SK-MEL-5 melanoma
UACC-62 melanoma = system: UACC-62 melanoma
LOX IMVI melanoma = details: 10 µM unless noted
SK-MEL-28 melanoma = system: SK-MEL-28 melanoma
HT29 colon = system: HT29 colon
SNB-75 CNS = system: SNB-75 CNS

Measured: growth

O=c1ccn2c(n1)OC1CC2OC1COC(c1ccccc1)(c1ccccc1)c1ccccc1 (configuration not stated)
inactive: HCT-15 colon; 10 µM 97% | HCT-15 colon; 100 µM 101% | SNB-19 CNS; 10 µM 111% | SNB-19 CNS; 100 µM 91.8% | U251 CNS 89.2% [100 µM] | PC-3 prostate; 10 µM 84.1% | PC-3 prostate; 100 µM 63.1% | SK-MEL-5 melanoma; 10 µM 100% | SK-MEL-5 melanoma; 100 µM 28.5% | UACC-62 melanoma; 10 µM 103% | UACC-62 melanoma; 100 µM 44.5% | LOX IMVI melanoma 105% | SK-MEL-28 melanoma; 10 µM 118% | SK-MEL-28 melanoma; 100 µM 74.3%

CNc1ccc(Cl)cc1S(=O)(=O)c1ccccc1[N+](=O)[O-]
inactive: HCT-15 colon; 10 µM unless noted 105% and 91.3% | HT29 colon; 10 µM unless noted 101% and 106% | SNB-75 CNS; 10 µM unless noted 73.4% and 11.4% | SNB-19 CNS; 10 µM unless noted 110% and 104% | U251 CNS 84.3% and 86.7% | PC-3 prostate; 10 µM unless noted 91.9% and 96.2% | SK-MEL-5 melanoma; 10 µM unless noted 34.4% and 95.6% | UACC-62 melanoma; 10 µM unless noted 60.9% and 69.8% | LOX IMVI melanoma 77.5% and 81.4% | SK-MEL-28 melanoma; 10 µM unless noted 96.2%

CCOC(=O)C1=C(C)NC(C)=C(C(=O)OCC)C1
inactive: HCT-15 colon; 10 µM unless noted 108% and 90.8% | HT29 colon; 10 µM unless noted 101% and 102% | SNB-75 CNS; 10 µM unless noted 83.1% and 76.6% | SNB-19 CNS; 10 µM unless noted 99.5% | U251 CNS 104% and 91.2% | PC-3 prostate; 10 µM unless noted 82.4% and 104% | SK-MEL-5 melanoma; 10 µM unless noted 101% and 103% | UACC-62 melanoma; 10 µM unless noted 94.4% and 102% | LOX IMVI melanoma 98.4% and 102% | SK-MEL-28 melanoma; 10 µM unless noted 105% and 101%

Cc1cc(NC(=O)NC(=O)c2ccccc2N(C)C)ccc1Oc1ncc(Br)cn1
-28.2% (active) and 12.9% (inactive): SNB-75 CNS; 10 µM unless noted
-10.1% (active) and 25.9% (inactive): PC-3 prostate; 10 µM unless noted
inactive: SNB-19 CNS; 10 µM unless noted 29.2% and 42.7% | UACC-62 melanoma; 10 µM unless noted 30.4% and 37% | LOX IMVI melanoma 27.3% and 49.7% | SK-MEL-28 melanoma; 10 µM unless noted 68.1%
-31% (active) and 31% (inactive): HCT-15 colon; 10 µM unless noted
active: U251 CNS -43.4% | SK-MEL-5 melanoma; 10 µM unless noted 2.16% and 0.678%
-15.9% (active) and 17% (inactive): HT29 colon; 10 µM unless noted

O=C1c2ccccc2CN1c1ccccc1
inactive: HCT-15 colon; 10 µM unless noted 107% | HT29 colon; 10 µM unless noted 82.4% | SNB-75 CNS; 10 µM unless noted 102% | SNB-19 CNS; 10 µM unless noted 88.9% | U251 CNS 101% | PC-3 prostate; 10 µM unless noted 116% | SK-MEL-5 melanoma; 10 µM unless noted 96.5% | UACC-62 melanoma; 10 µM unless noted 85.9% | LOX IMVI melanoma 113% | SK-MEL-28 melanoma; 10 µM unless noted 120%

O=C(c1ccc(Cl)cc1)C1C(c2ccccc2)C1[N+](=O)[O-] (configuration not stated)
inactive: HCT-15 colon; 10 µM unless noted 102% | HT29 colon; 10 µM unless noted 97.2% | SNB-75 CNS; 10 µM unless noted 106% | SNB-19 CNS; 10 µM unless noted 97.1% | U251 CNS 89.9% | PC-3 prostate; 10 µM unless noted 90.5% | SK-MEL-5 melanoma; 10 µM unless noted 96.9% | UACC-62 melanoma; 10 µM unless noted 91.1% | LOX IMVI melanoma 95.2% | SK-MEL-28 melanoma; 10 µM unless noted 111%

COc1ccc(S(=O)(=O)c2ccc(F)cc2)cc1
inactive: HCT-15 colon; 10 µM unless noted 95.6% | HT29 colon; 10 µM unless noted 106% | SNB-75 CNS; 10 µM unless noted 101% | SNB-19 CNS; 10 µM unless noted 93.1% | U251 CNS 101% | PC-3 prostate; 10 µM unless noted 94.1% | SK-MEL-5 melanoma; 10 µM unless noted 106% | UACC-62 melanoma; 10 µM unless noted 93.9% | LOX IMVI melanoma 81.5% | SK-MEL-28 melanoma; 10 µM unless noted 104%

CS(=O)(=O)OCC1NC(=O)C(COS(C)(=O)=O)NC1=O (configuration not stated)
inactive: HCT-15 colon; 10 µM unless noted 91.8% and 88.4% | HT29 colon; 10 µM unless noted 85.6% and 81.3% | SNB-75 CNS; 10 µM unless noted 56.5% and 100% | SNB-19 CNS; 10 µM unless noted 105% and 110% | U251 CNS 95.9% and 93.9% | PC-3 prostate; 10 µM unless noted 88.3% and 82.6% | SK-MEL-5 melanoma; 10 µM unless noted 96.5% and 103% | UACC-62 melanoma; 10 µM unless noted 101% and 102% | LOX IMVI melanoma 94.1% and 90.5% | SK-MEL-28 melanoma; 10 µM unless noted 115% and 112%

CS/C(=C\c1ccc(C(=O)c2ccc(C)cc2)n1C)S(C)=O (configuration not stated)
inactive: HCT-15 colon; 10 µM 87.6% | HCT-15 colon; 100 µM 55.1% | HT29 colon; 10 µM 94% | HT29 colon; 100 µM 81.2% | SNB-75 CNS; 10 µM 96.1% | SNB-75 CNS; 100 µM 100% | SNB-19 CNS; 10 µM 91.3% | SNB-19 CNS; 100 µM 77.5% | U251 CNS 74.7% [100 µM] | PC-3 prostate; 10 µM 76.6% | PC-3 prostate; 100 µM 71.1% | SK-MEL-5 melanoma; 10 µM 81.2% | SK-MEL-5 melanoma; 100 µM 36.5% | UACC-62 melanoma; 10 µM 83.3% | UACC-62 melanoma; 100 µM 61.4% | LOX IMVI melanoma 99.4% | SK-MEL-28 melanoma; 10 µM 84.7% | SK-MEL-28 melanoma; 100 µM 74.9%
